# In PubChem BioAssay AID1775 (NMMLSC, 2009):
# About 820 (0.37%) of roughly 220,000 compounds were called active. The full list was thinned out, with actives kept by preference. Unmarked numbers belong to inactive results. No stated cut-off is given here; in the data, active means fluorescence above about 47; inactive means the rest.
# Assay: green autofluorescence of compounds with avidin beads – biophysical, 488/530 nm, flow cytometry, artefact control, profiling panel (AID 1775)
# Conditions: compound fluorescence 488/530 nm, at 10 µM, hits give high values
row,Structure (SMILES),fluorescence (KMESF)
1,Cc1nc2c(-c3ccc(F)cc3)c(C)nn2c(C)c1CCC(=O)NCc1ccco1,6
2,COc1cc(N2CCCC2)c(OC)cc1/C=C(/C#N)c1cccc(Br)c1,47 (active)
3,COc1cccc(C(=O)Nc2ccc(N3CCCC3)cc2)c1,9
4,Cc1cc(C)nc(NC(=O)/C=C/c2ccc(Cl)cc2)n1,6
5,N#CCSc1nn(-c2ccc(F)cc2)c(=S)s1,24
6,O=C(NNS(=O)(=O)c1ccc(F)cc1)c1cnccn1,10
7,O=C(CSc1ccccc1F)NC1CCS(=O)(=O)C1 (stereo not given),9
8,CC(CO)(CO)NC(=O)c1ccc(=O)[nH]n1,4
9,Cc1cc(C)nc(/N=C2\NC(=O)CC(C(=O)O)N2c2ccc(Cl)cc2Cl)n1 (stereo not given),66 (active)
10,CCOC(=O)c1sc(NC(=O)CSc2n[nH]c(CC)n2)nc1C,15
11,O=C(NCCCc1ccccc1)C1CCC(CNc2c(N3CCCCC3)c(=O)c2=O)CC1 (stereo not given),7
12,COc1ccc(CCNC(=O)C2CC3Cn4c(nc5cc(C)c(C)cc54)C3N2C)cc1 (stereo not given),8
13,O=C(COc1ccc(Cl)cc1)NCCC1=CCCCC1,51 (active)
14,CC(C)Cn1cnc2c1c(=O)n(CC(O)c1ccccc1)c(=O)n2CC(C)C (stereo not given),67 (active)
15,CN(c1ccccc1)c1ccc(/C=c2\s/c(=C(/C#N)C(=O)C(C)(C)C)n(Cc3ccco3)c2=O)cc1,453 (active)
16,COc1cc2c(cc1OC)C(c1ccncc1)CC(=O)N2 (stereo not given),47 (active)
17,COC(=O)c1ccc(C2CC(=O)Nc3cc(OC)c(OC)cc32)cc1 (stereo not given),19
18,O=C(CCc1[nH]c2ccccc2c1Sc1ccccc1)N(CCO)CCO,16
19,O=C(CCC(=O)N1CCCC1)Nc1ccc([N+](=O)[O-])cc1,9
20,COc1ccc(Nc2ncc(F)c(N3CCOCC3)n2)cc1,5
21,CCOc1ccc2sc(NS(=O)(=O)c3ccc(N)cc3)nc2c1,4
22,Cc1ccc(C(=O)COC(=O)CCN2C(=O)C3C4CC(C(Br)C4Br)C3C2=O)cc1 (stereo not given),14
23,O=C(COc1ccc(Cl)cc1)N1CCN(c2cccc(C(F)(F)F)c2)CC1,20
24,COC(=O)c1ccccc1OCC(=O)N1CCN(c2ccc(Cl)cc2)CC1,189 (active)

row,Structure (SMILES),fluorescence (KMESF)
1,CCOc1cnc(C(=O)NNC(=O)c2ccccc2Br)o1,15
2,COc1ccc(NC(=O)C2C3C=CC(C3)C2C(=O)NCc2ccccn2)c(OC)c1 (stereo not given),27
3,O=C(CCC1CCCN(Cc2ccc(O)c(Cl)c2)C1)NCc1ccccc1F (stereo not given),12
4,CS/C(=C\C(=O)c1ccco1)Nc1ccccc1Cl,7
5,O=C(c1ccco1)N1CCN(c2cccc(Cl)c2)CC1,13
6,CC(=O)N/N=C(\C)c1ccc(Br)cc1Br,173 (active)
7,O=C(Cc1cccs1)Nc1cccc(-c2nc3ccccc3[nH]2)c1,14
8,c1ccc2c(CSCc3nc4ccccc4[nH]3)cccc2c1,9
9,CC(C)(C)NC(=O)NCc1ccco1,6
10,Cc1ccccc1CS(=O)(=O)CC1(O)CCN(C(=O)c2cccc(C(F)(F)F)c2)CC1,88 (active)
11,CCOC(=O)N1CCN(c2cc(C)c([N+](=O)[O-])cc2F)CC1,7
12,CC(=O)NCC(=O)N1CCCC(C(=O)c2ccc3c4c(cccc24)CC3)C1 (stereo not given),80 (active)
13,CC(C)(C)Nc1c(-c2cccs2)nc2ccccn12,9
14,Cc1ccc(CCCOC(=O)C[N+]2(C)CCCC2)cc1,6
15,O=C(CSc1ccccc1)Nc1ccc(C(=O)Nc2cccc(O)c2)cc1,15
16,O=C(CC12CC3CC(CC(C3)C1)C2)NCc1ccco1,11
17,O=C(NC1CC1)c1cccc(Br)c1,4
18,Cc1ccc(NC(=O)Nc2nnc(-c3ccncc3)s2)cc1,6
19,CCOC(=O)c1cc2c(=O)[nH]c(C(Cl)(Cl)Cl)nc2o1,5
20,Cc1ccc(S(=O)(=O)N2CCOCC2)cc1C(=O)NC(=S)N(Cc1ccccc1)C(C)C,4
21,Cc1nc2nc(SCC(=O)NCc3ccco3)nn2c(C)c1Cc1ccccc1,15
22,CC(CCc1ccccc1)NC(=O)c1ccc(Br)o1 (stereo not given),8
23,C=CCn1c(=S)sc2c(=O)[nH]c(C)nc21,3
24,C/C=C/C(=O)Nc1ccc(N2CCN(c3ccc(C(F)(F)F)cn3)CC2)nc1,8

row,Structure (SMILES),fluorescence (KMESF)
1,O=C(c1cccc(S(=O)(=O)Nc2ccccc2Cl)c1)N1CCN(C(=O)c2ccco2)CC1,12
2,CC(CNC(=O)c1ccc(Br)o1)NC(=O)c1ccc(Br)o1 (stereo not given),48 (active)
3,CNC(=S)N1CCC(NC(=O)C(Cc2ccc(F)cc2)NC(C)=O)CC1 (stereo not given),10
4,CC(C)COC(=O)n1c(=O)oc2ccc(S(=O)(=O)N3CCCCC3)cc21,7
5,CS/C(=C\[N+](=O)[O-])Nc1ccc(C)cc1,12
6,CSc1ccccc1NC(=O)Cc1ccc(Br)cc1,12
7,COc1ccc(CCN2C(=O)CC(N3CCC(C(N)=O)CC3)C2=O)cc1OC (stereo not given),5
8,CCNC(=O)CCc1nc(-c2ccc(C)cc2)no1,4
9,CCCCc1nc2c(=O)[nH]c3ccccc3c2o1,26
10,CC(C)/C=N/NC(=O)c1cc(Br)ccc1O,2
11,COc1ccc(N2CC(C)Cn3c2nc2c3c(=O)n(Cc3ccccc3F)c(=O)n2C)c(OC)c1 (stereo not given),54 (active)
12,COc1ccc(Cl)cc1N(CC(=O)N/N=C/c1ccc(OCC(N)=O)cc1)S(C)(=O)=O,10
13,CC(C)CCNC(=O)CN(C(=O)Cn1nnc(-c2ccc(F)cc2)n1)C1CCCC1,14
14,Fc1cccc(CSc2nnc3ccc(-c4ccncc4)nn23)c1,6
15,CN(CC(=O)NC1CCCCC1)S(=O)(=O)c1cccc2cccnc12,118 (active)
16,CN(CCOc1ccccc1)Cc1nc2cc(Cl)ccc2c(=O)[nH]1,19
17,N/C(=N\OC(=O)CCn1cccc(C(F)(F)F)c1=O)c1ccc(OC(F)(F)F)cc1,8
18,O=C1NC2(CCCCCC2)C(=O)N1CCS(=O)(=O)Oc1ccccc1,12
19,Cc1c(CN2CCCC(C(=O)c3cccc(Cl)c3)C2)c(=O)n(-c2ccccc2)n1C (stereo not given),67 (active)
20,O=C(c1ccc(F)cc1)N1CCC(n2nnc3ccccc32)CC1,34
21,CCCn1c(SCC(=O)N2CCc3ccccc32)nnc1-c1ccncc1,7
22,COc1ccc(-c2nnn(CC(=O)N(CCO)C(C(=O)NC3CCCC3)c3ccc(F)cc3)n2)cc1 (stereo not given),12
